# MPTP block: inhibitors of mitochondrial permeability transition pore; isolated mouse mitochondria, Ca2+ swelling absorbance, 30 min; inhibition, % at 10 µM; 360,000 tested, 1.4% active; AID 602449;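 active = inhibition of 50% or more, scaled per plate between neutral and stimulator controls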
# GRIN3A LBD mod: NR3A (human) ligand-binding domain modulation; NR3A LBD differential scanning fluorimetry, Tm shift; 0% = protein alone, 100% = glycine-bound protein; Tm shift relative to glycine control, % at 25 µM; 340,000 tested, 2.5% active;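 active = melting temperature shift of at least 10% of the positive control shift, at one fixed dose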
# rCAG RNA binder: binds r(CAG) RNA repeats; inhibition, % at 3 µM; 370,000 tested, 1.3% active; AID 651821; r(CAG) RNA repeat, TO-PRO-1 dye displacement fluorescence;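 active = inhibition above the plate cutoff, the mean of all test compounds on that plate plus 3 SD, cut at about 35% in these data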;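 also: higher means more dye released from RNA so lower well fluorescence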
# FAS TE block: inhibitors of human fatty acid synthase thioesterase domain; recombinant FAS-TE, OMFH fluorogenic substrate, fluorescence endpoint; inhibition, % at 15 µM; 360,000 tested, 0.67% active; AID 602261;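 active = compounds whose normalised, plate-corrected inhibition of enzyme fluorescence in the single-dose primary screen is 50% or more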
# Myeloid diff 2: promotes myeloid progenitor differentiation; ER-HoxA9 myeloid progenitors, lysozyme-GFP differentiation, flow cytometry; calls only at 10 µM; 360,000 tested, 1% active; AID 624256;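 active = normalized GFP-positive differentiation at or above the plate's own cutoff, the solvent-only control mean plus 3 SD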;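 also: cells exposed to compound for four days before flow analysis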
# A number is an active result; 0 = inactive; ? = inconclusive; - = no result given; + = active, no number. Most compounds without a hit are left out; they make up all but 5.7% or so of the library.
SMILES,MPTP block,GRIN3A LBD mod,rCAG RNA binder,FAS TE block,Myeloid diff 2
CN1OC[C@@H]2CN(C(=O)c3ccc([N+](=O)[O-])cc3)[C@H](c3ccccc3Br)C[C@@H]21,-,-,0,-,-
CC(C)CNC(=O)c1cccc(NC(=O)c2ccc(NC(=O)c3ccco3)cc2)c1,0,23,0,0,0
Oc1ccccc1-c1cc(-c2ccccc2)no1,0,19,0,0,0
CCN(CC)c1ccc(C=C(c2nnnn2-c2ccccc2)c2nnnn2-c2ccccc2)cc1,0,0,0,0,0
COC(=O)[C@@H](NC(=O)N1CCN(c2cccc(C(F)(F)F)c2)CC1)C(C)C,0,0,0,0,0
COC(=O)[C@]12C[C@H](CC(=O)NCCCN3CCCC3=O)C(=O)N(CCc3ccc(OC)c(OC)c3)C1=C[C@H](C(C)(C)C)O[C@@H]2C,-,-,0,-,-
c1ccc(-c2cc(-c3nnc4sc(Cc5cccs5)nn34)[nH]n2)cc1,-,-,0,-,-
Cc1ccc(NC(=O)Cn2nnc(C(=O)NCc3ccccc3)c2N)cc1C,0,26,0,0,0
O=C(Cc1ccc([N+](=O)[O-])cc1)N/N=C/c1ccc([N+](=O)[O-])o1,0,0,0,0,+
N/C(=N\OC(=O)Nc1ccccc1)c1ncc([N+](=O)[O-])s1,0,36,0,0,+
CCOC(=O)COn1c(=O)c[n+]([O-])c2ccccc21,0,0,0,0,+
COc1ccc(OCC(=O)Nc2ccc3c(c2)OCO3)cc1,0,0,0,0,0
CC(C)(C)N(NC(=O)Nc1cccc(F)c1)C(=O)c1ccccc1Cl,-,-,0,-,-
Oc1ccc(N2CCN(CC(O)c3ccccc3)CC2)cc1 (stereo not given),0,32.3,0,0,0
Cc1cc2c(cc1S(=O)(=O)N1CCN(c3ccccc3F)CC1)OCC(=O)N2,0,13,0,0,0
CN1CCN(c2nnc(-c3ccc(F)cc3)c3ccccc23)CC1,0,0,0,0,-
CC(COc1ccccc1)CN1CCC(C(O)(c2ccccc2)c2ccccc2)CC1 (stereo not given),-,-,0,-,-
COc1ccc(NC(=O)CC2C(=O)N(C)C(=S)N2Cc2ccc3c(c2)OCO3)cc1 (stereo not given),0,14.1,0,0,0
CC(NC(=O)Cc1cccs1)c1ccccc1 (stereo not given),0,0,0,0,0
COc1cccc(C(=O)Nc2cccc(C(C)=O)c2)c1,0,0,0,0,0
Nc1ccccc1Nc1cc(-c2ccccc2)nn1-c1ccccc1,0,0,0,0,+
CCCNC(=O)C1CCN(S(=O)(=O)c2ccc3[nH]c(=O)ccc3c2)CC1,0,17,0,0,0
COc1cc2c(cc1OC)C1(Nc3c-2c(C)nn3-c2ccccc2)C(=O)Nc2ccccc21 (stereo not given),0,0,0,0,+
COc1ccc(-n2cc3c(-c4cccc(Br)c4)nnc(C)c3n2)cc1,0,0,0,0,+
COc1cc2nc(/C=C/c3ccc(N(C)C)cc3)sc2cc1SC,0,0,0,0,+
SMILES,MPTP block,GRIN3A LBD mod,rCAG RNA binder,FAS TE block,Myeloid diff 2
COc1ccccc1C(=O)Nc1ccc2oc(-c3ccc(F)cc3)nc2c1,0,14,0,0,0
Cc1ccc(S(=O)(=O)NCCC(=O)Nc2ccc(Cl)c(Cl)c2)cc1C,0,12.6,0,0,0
O=[N+]([O-])c1cc(S(=O)(=O)Nc2ccccc2)ccc1Nc1ccccc1,0,0,0,0,0
O=[N+]([O-])c1cc(S(=O)(=O)Nc2ccc(Cl)cc2)ccc1N/N=C/c1ccncc1,0,12,0,0,0
CN(CCC#N)S(=O)(=O)c1cc2c3c(c1)CCN3C(=O)CC2,0,0,0,0,0
COc1cccc2c1NC(C(=O)O)C1CC=CC21 (stereo not given),0,0,-,0,0
COc1ccc(OC2C(=O)N(Cc3ccc(F)cc3)C2c2cc(OC)c(OC)c(OC)c2)cc1 (stereo not given),0,0,0,0,0
CCOc1ccc(NC(=S)N(CCc2c(C)[nH]c3ccc(C)cc23)Cc2ccncc2)cc1,0,0,0,0,+
O=C(NCc1ccc(F)cc1)c1cccc2c1C(=O)c1ccc(N3CCC(Cc4ccccc4)CC3)cc1S2(=O)=O,0,0,0,0,+
Cc1nc2ccccc2c2ncccc12,0,0,0,0,0
COc1ccc(C(=O)OCC(=O)Nc2sccc2C(N)=O)cc1[N+](=O)[O-],0,0,0,0,0
COc1ccc(/C=N/NC(=O)Cc2csc(Nc3cccc(C(F)(F)F)c3)n2)cc1C,0,22,0,0,0
COC(=O)C1=C(C)N(Cc2ccccc2C(F)(F)F)C(=NCc2ccccc2)NC1c1ccc(Cl)cc1 (stereo not given),-,-,0,-,-
CCCOc1ccc([N+](=O)[O-])cc1C1NC(=S)NC(c2ccccc2)=C1C(=O)OCC (stereo not given),0,0,0,65.9,-
O=C(Nc1ccc2c(c1)CCC2)c1ccccc1,0,14,0,0,0
CC1CCCCN1C(=O)COC(=O)C1CCN(S(=O)(=O)c2ccc(Cl)c(C(F)(F)F)c2)CC1 (stereo not given),0,21,0,0,0
Cc1[nH]c2ccccc2c1CC(=O)Nc1ccc(Oc2cccnc2)cc1,-,-,0,-,-
Cc1cc(Nc2cccc([N+](=O)[O-])c2)c2cccc(C)c2n1,0,0,0,0,0
CCOC(=O)C1CCN(C(=O)COc2ccc(Cl)cc2C)CC1,0,0,0,0,0
CCOC(=O)c1c(C)oc2ccc(OCC(N)=O)cc12,0,0,0,0,0
COc1ccc(C(=O)N/C(=C\c2cccc([N+](=O)[O-])c2)C(=O)Nc2cccc(C(=O)O)c2)cc1,0,0,0,0,0
CCN1/C(=C/C=C/c2oc3ccc(-c4ccccc4)cc3[n+]2CC)Oc2ccc(-c3ccccc3)cc21,0,60.5,0,0,?
CC(C)OCCCn1c(-c2ccc(Br)cc2)c[nH]c1=S,0,0,0,0,0
Cc1cc(N/N=C/c2cccc(Cl)c2)nc(NCc2ccccc2)n1,0,15,0,0,0
Cc1ccc(NC(=O)c2ccc(S(=O)(=O)N(C)c3ccccc3)cc2)cc1S(=O)(=O)N1CCOCC1,0,0,0,0,0
SMILES,MPTP block,GRIN3A LBD mod,rCAG RNA binder,FAS TE block,Myeloid diff 2
Cc1cc(C)c2c3c(sc2n1)C1(CCSCC1)C(C#N)=C(N)O3,0,16,0,0,0
CC1=C(C(=O)N2CCCCCC2)CC(CC(=O)NCCN2CCOCC2)C(=O)N1Cc1ccc(C(C)(C)C)cc1 (stereo not given),0,-,0,0,0
CC1=NN(c2cccc(C(=O)O)c2)C(=O)/C1=C\C=C/c1ccccc1,0,12,0,0,?
O=c1[nH]c(=O)n([C@H]2C[C@H](O)[C@@H](CO)O2)cc1I,0,0,0,0,0
CC(C)[C@H](NC(=O)C1(c2ccccc2)CCN(C(=O)OC(C)(C)C)CC1)C(=O)O,0,0,0,0,+
COc1ccc(C(=O)Nc2ccc3oc(-c4cccc(F)c4)nc3c2)cc1OC,0,0,0,0,0
O=C1/C(=C\c2ccc(Cl)cc2)CCC1CNc1ccc(Cl)cc1 (stereo not given),0,0,0,0,+
O=C(CCn1nnc2ccccc21)N1CCN(c2cccc(C(F)(F)F)c2)CC1,-,-,0,-,-
